The list is not random: actives were taken first. Their share in the collection is about 2.6%.
TCR act – activates T cell receptor signaling; primary human leukocytes, anti-CD3, IL-2 HTRF, 48 h; Potency, µM (top dose mostly 9.22 µM), for inactives: at the top dose activation of IL-2 secretion, most hits filed as activators; 330,000 tested, under 10 active; further: % of control where 0% means no effect
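TCR engagement came from a-CD3 beads alone, with compounds added to primary human leukocytes for 48 hr. Secreted IL-2 bridged europium cryptate- and d2-labelled anti-IL-2 antibodies, giving FRET emission at 665nm after 320nm excitation.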
Nrf2 ARE act – activators of Nrf2 (ARE) signaling. Potency, µM (top dose mostly 46.1 µM), for the others: top-dose activation, hits mostly activators. AID 624171. actives 0.31% (n = 410,000). AREc32 ARE-luciferase reporter (MCF7-derived line), luminescence, 24 h; further: potency means the concentration at half of the fitted maximal effect; % of control where 0% means no effect; nearly all actives have a fitted effect of over 65% in size
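AREc32 cells carrying an ARE-driven firefly luciferase, 1000 cells/well in OPTI-MEM with 5% FBS, dosed after overnight attachment and incubated 24 hr at 37 deg C. Steady-Glo luminescence read after 30 min at RT.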
A549 tox – kills or reduces viability of A549 cells in Nrf2 counter-screen. A549 ARE-Fluc cells, CellTiter-Fluor viability, 18-24 h. Potency, µM (top dose mostly 46 µM), inactives show at the top dose activity change, negative = cytotoxicity, actives largely listed as inhibitors. actives 0.16% (n = 390,000). AID 504648; further: potency means the concentration at half of the fitted maximal effect; on the % scale 0 is the no-effect control and ±100 the full control effect
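A549 ARE_Fluc cells in 5% FBS OPTI-MEM were exposed to compounds in concentration-response for 18-24 h at 37 deg C. Viability was read by CellTiter-Fluor fluorescence (Ex 405/Em 525) after 30 min, before the luciferase read.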
CCT modulator – cytosolic chaperonin activity modulation | AID 651819 | actives 0.3% (n = 360,000) | purified chaperonin ATPase assay, HTRF ADP detection, 30 min | activity change, % (no concentration beside the values), hits read low; in the data active means activity change below about -30%; further: on the % scale 0 is the no-effect control and ±100 the full control effect
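ATPase activity: ADP formed was measured by HTRF Transcreener (665/615 nm ratio) after 30 min at 37 deg C with 10 uM ATP. Compounds screened at one 76 uM concentration against 40 or 20 nM TRiC in Tris pH 7.4/KCl/MgCl2/DTT buffer.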
Nrf2 inh – Nrf2 pathway inhibition. A549 ARE-Fluc reporter, luciferase luminescence, 18-24 h. Potency, µM (doses to about 46 µM), for the others: at the top dose activity change, negative = inhibition, actives largely listed as inhibitors. actives 2.1% (n = 360,000). AID 504444; further: potency means the concentration at half of the fitted maximal effect; on the % scale 0 is the no-effect control and ±100 the full control effect; nearly all actives have a fitted effect of over 60% in size
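Quantitative HTS in A549 cells stably bearing an antioxidant response element-firefly luciferase construct. Inhibition of Nrf2-driven transcription was scored by luminescence after 18-24 h of compound exposure at 37 °C.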
AT treatment – candidate therapy for ataxia-telangiectasia | F2112 A-T fibroblasts, KAP-1 phosphorylation AlphaLISA; neocarzinostatin DNA damage 30 min before lysis | actives 0.19% (n = 320,000) | Potency, µM (top dose mostly 57.5 µM), for the others: at the highest dose activation, hits mostly activators; further: potency means the concentration at half of the fitted maximal effect; % of control where 0% means no effect; nearly all actives have a fitted effect of over 45% in size
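hTERT-immortalized A-T patient fibroblasts (F2112), 500 cells/well in OPTI-MEM, 1% FBS, got compounds for 60 min, then NCS for 30 min at 37C. Lysates were then assayed for phospho-KAP-1 by AlphaLISA (anti-pKAP1 donor, anti-KAP1 acceptor beads), 6 hr at 25C.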
* marks the source's active call; other numbers are inactive results; [ ] = remark or other dose. Unless noted, the call rests on the fitted dose curve; in most records, active means well fitted curve in the direction sought with a large enough effect; inconclusive means small, poorly fitted or top-dose-only effect, or another doubt; inactive means no such curve, though single readings can be large; an effect the other way counts as inactive or inconclusive.

For COc1ccc(NC(=O)N2CCN(c3cccc(C(F)(F)F)c3)CC2)cc1 the results were TCR act 6.2%, Nrf2 ARE act 0.2%, A549 tox -7.7%, CCT modulator -1.0, Nrf2 inh 14.3% and AT treatment 7.9%.
Screening COc1ccc(C(=O)N(Cc2ccco2)Cc2ccco2)c(O)c1 returned A549 tox 6.7% and Nrf2 inh 12.1%.
`Clc1cccc(Cl)c1CON/C=N/c1ncnc2sccc12` gave TCR act 0.1%, Nrf2 ARE act 0.3%, A549 tox -3.6%, CCT modulator -2.3, Nrf2 inh inconclusive and AT treatment -1.9%.
Screening CCC(=O)N1CCc2cc(S(=O)(=O)CCC(=O)N3CCN(c4cccc(C)c4)C(C)C3)ccc21 (stereo not given) returned Nrf2 ARE act 3.0%, A549 tox 6.4% and Nrf2 inh 20.6µM*.
Cc1cc(C(=O)Nc2ccccc2[N+](=O)[O-])cs1 was read as TCR act 7.8%, Nrf2 ARE act 11.2µM*, A549 tox -5.6%, CCT modulator 0.6, Nrf2 inh inconclusive and AT treatment 16.7%.
`O=S(=O)(/N=C(/Sc1ccc(Cl)cc1)c1ccccc1)c1ccccc1` gave A549 tox -0.5% and Nrf2 inh 5.8%.
COc1ncnc2c1ncn2CCCNCC(C)c1ccccc1 (stereo not given) was read as Nrf2 ARE act -0.5% and CCT modulator 0.4.
Screening O=C(Nc1cccc(C(=O)NC2CC2)c1)c1ccc(Cl)c(S(=O)(=O)N2CCOCC2)c1 returned TCR act -6.2%, Nrf2 ARE act -0.6%, A549 tox -0.5%, CCT modulator 0.0, Nrf2 inh -10.0% and AT treatment 13.2%.
For Cc1cc(N/N=C/c2cccc(Cl)c2)nc(-n2nc(C)cc2C)n1 the results were TCR act 2.2%, Nrf2 ARE act 0.1%, A549 tox -20.8%, CCT modulator -1.4, Nrf2 inh 16.4µM* and AT treatment -4.1%.
For O=C(N/N=C/c1c(Cl)cccc1Cl)c1ccccc1F the results were TCR act -2.7%[46.1 µM], Nrf2 ARE act 5.01µM*, A549 tox 7.1%, CCT modulator -0.1, Nrf2 inh inconclusive and AT treatment -2.7%.
For Oc1ccccc1-c1nc(/C=C/c2ccccc2)nn1-c1ccccc1 the results were TCR act -1.0%[46.1 µM], Nrf2 ARE act 8.2%, A549 tox -0.5%, CCT modulator -0.4, Nrf2 inh -11.7% and AT treatment 8.7%.
CC(C)CCNC(=O)c1cn(CC(C)C)c(=O)c2c1c1ccccc1n2C was read as TCR act -7.8%, Nrf2 ARE act -1.1%, A549 tox 1.5%, CCT modulator -41.1*, Nrf2 inh 8.8% and AT treatment 19.1%.
For COc1ccc(NC(=O)[C@H](C)NC(N)=O)cc1S(=O)(=O)Nc1cc(C)ccc1Br the results were Nrf2 ARE act -0.5%, A549 tox -6.5%, CCT modulator -2.6, Nrf2 inh 1.8% and AT treatment -0.1%.
`O=C(CSc1ncnc2c1cnn2-c1ccccc1Cl)N1CCN(C(=O)c2ccco2)CC1` gave TCR act 0.8%, Nrf2 ARE act 4.3%, A549 tox 1.7%, CCT modulator 0.9, Nrf2 inh 14.6µM* and AT treatment 4.3%.
`CC1=NN(c2cccc(C(=O)O)c2)C(=O)/C1=C\C=C\c1ccco1` gave TCR act 0.2%[46.1 µM], Nrf2 ARE act inconclusive, A549 tox -1.5%, CCT modulator -8.7, Nrf2 inh 15.5% and AT treatment -5.2%.
For CCOC(=O)N/N=C\c1ccc([N+](=O)[O-])s1 the results were TCR act 4.1%, Nrf2 ARE act -0.8%, A549 tox inconclusive, CCT modulator -4.3, Nrf2 inh 23.1µM* and AT treatment -1.1%.
O=C(Nc1cccc(Cl)c1)c1ccc2nc(Cc3ccccc3)oc2c1 was read as Nrf2 ARE act 3.8% and A549 tox -26.0%.
`Cc1ccc(S(=O)(=O)NCCC(=O)N2CCCCCCC2)cc1` gave TCR act -4.4%, Nrf2 ARE act -0.6%, A549 tox 9.0%, CCT modulator 0.0, Nrf2 inh 8.2% and AT treatment -1.6%.
Screening CN(C)S(=O)(=O)c1ccc(NC(=O)CSc2nc3ccccc3n2-c2ccccc2)cc1 returned TCR act 1.3%[46.1 µM], Nrf2 ARE act 3.8%, A549 tox 0.8%, CCT modulator -0.1, Nrf2 inh 20.6µM* and AT treatment -1.9%.
Brc1ccsc1-c1csc(-c2ccncc2)n1 was read as TCR act 0.5%, Nrf2 ARE act 12.6µM*, A549 tox -2.1%, CCT modulator 1.5, Nrf2 inh 18.6% and AT treatment 38.6%.
Screening COc1ccc(-c2nn(-c3ccccc3)cc2C(=O)NC(=S)NNC(=O)c2ccncc2)cc1 returned TCR act 5.6%, Nrf2 ARE act -0.6%, A549 tox -14.5%, CCT modulator -2.1, Nrf2 inh 20.6µM* and AT treatment -1.6%.
For CCN(CC)C1CCN(C(=O)c2ccc3nc(Cc4ccc(OC)cc4)oc3c2)C1 (stereo not given) the results were TCR act 0.6%, Nrf2 ARE act 2.1%, A549 tox -2.3%, CCT modulator -68.5*, Nrf2 inh 15.9% and AT treatment -2.6%.
CCOC(=O)c1c(C)[nH]c(CCC(=O)NC(C)c2ccccc2)c1C (stereo not given) was read as Nrf2 ARE act 0.0% and A549 tox -4.9%.
For CC(C)c1ccc(S(=O)(=O)Nc2cc3c(cc2NCc2ccccc2)n(C)c(=O)n3C)cc1 the results were Nrf2 ARE act 6.4%, A549 tox -10.3% and Nrf2 inh 25.9µM*.
`Cc1ccc(NC(=O)c2ccc(S(=O)(=O)NCc3ccco3)cc2)cc1` gave TCR act -2.0%, Nrf2 ARE act 2.9%, A549 tox 8.1%, CCT modulator -1.6, Nrf2 inh inconclusive and AT treatment -3.1%.
For COc1ccc(Br)cc1CN(C)C(=O)c1cc(Cl)c2c(c1)OCCO2 the results were TCR act -2.2%, Nrf2 ARE act 3.0%, A549 tox 1.7%, CCT modulator -1.1, Nrf2 inh inconclusive and AT treatment 22.4%.
Screening OCC[C@H]1C[C@H](O)[C@@H](O)[C@]2(CCCO2)O1 returned TCR act -5.2%, Nrf2 ARE act 0.0%, A549 tox 0.7%, CCT modulator -64.8* and Nrf2 inh -3.1%.
For CCOc1ccc(OCC)c(NC(=O)CSc2nc3ccccc3c(=O)n2C)c1 the results were TCR act 7.5%, Nrf2 ARE act -0.4%, A549 tox -28.7%, CCT modulator -0.2, Nrf2 inh 10.3µM* and AT treatment 0.6%.
`COc1ccc(N(C(=O)c2cc3ccccc3oc2=O)C2C=CS(=O)(=O)C2)cc1` (stereo not given) gave TCR act 0.5%, Nrf2 ARE act 17.8µM*, A549 tox 2.2%, CCT modulator -3.1, Nrf2 inh 9.7% and AT treatment -4.9%.

Assay outcomes as filed in PubChem.
